# Experimental data as given in PubChem BioAssay AID1832 (Broad Institute, 2009).
# Screen size: about 300,000 compounds; about 1,100 (0.37%) were called active. Only a selection was taken, and actives are over-represented in it overall. Unmarked numbers belong to inactive results.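 How the source made its calls: active means inhibition past about -25% in most replicates, and total fluorescence under double the plate's negative control median (limit read from the data); inconclusive means replicates evenly split on the limit, or fluorescence at least double controls; inactive means too little inhibition in most replicates.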
# Biological target: Zinc finger protein mex-5 (Caenorhabditis elegans) (UniProt Q9XUB2)
# Sequence (Q9XUB2 whole entry, looked up): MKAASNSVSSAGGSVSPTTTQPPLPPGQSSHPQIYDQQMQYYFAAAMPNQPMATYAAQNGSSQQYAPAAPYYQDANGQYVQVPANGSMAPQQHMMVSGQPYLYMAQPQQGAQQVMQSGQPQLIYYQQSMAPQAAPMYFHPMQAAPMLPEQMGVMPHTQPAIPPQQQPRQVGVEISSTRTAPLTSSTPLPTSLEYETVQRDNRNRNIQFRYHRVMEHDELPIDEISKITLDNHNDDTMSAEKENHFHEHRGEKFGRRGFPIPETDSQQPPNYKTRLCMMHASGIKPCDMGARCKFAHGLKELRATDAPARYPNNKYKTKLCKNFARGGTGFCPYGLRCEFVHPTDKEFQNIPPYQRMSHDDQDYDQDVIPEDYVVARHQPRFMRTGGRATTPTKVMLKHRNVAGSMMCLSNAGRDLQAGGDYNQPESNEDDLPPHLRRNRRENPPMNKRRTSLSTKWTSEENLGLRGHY
# Assay: MEX-5 zinc finger RNA-binding disruptors – biochemical, C. elegans, fluorescence polarization, MLPCN library, primary screen (AID 1832);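 further: 0% = DMSO and -100% = 5 µM competing unlabeled TCR2 RNA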
# Details: MEX-5/FITC-TCR2 RNA binding, at 10 µM, hits give low values
row,Structure (SMILES),activity score (negative = inhibition of binding)
1,Cc1cc(=O)oc2cc(NC(=O)C3CC(=O)N(Cc4ccccc4)C3)ccc12 (centres undefined),-4.23%
2,CCN(CC)CCOc1ccc2c(c1)C(=NNC(=O)c1ccccn1)c1cc(OCCN(CC)CC)ccc1-2,-21.9%
3,CC(OC(=O)c1ccc2noc(-c3ccccc3)c2c1)C(N)=O (centres undefined),-5.27%
4,O=C1Nc2ccccc2/C1=C/c1ccnc2ccccc12,-0.239%
5,O=C(Nc1ccccc1Cc1ccccc1)c1ccc2c(c1)SC1=NS(=O)(=O)CCN12,1.1%
6,COc1ccc(-c2n[nH]c3c2CN(C(=O)c2ccc(F)cc2)CC3)cc1,0.485%
7,Cc1nc(CN(C)C(=O)CC2C(=O)NCCN2Cc2ccc(F)cc2)cs1 (centres undefined),-3.2%
8,O=C(NCc1nnc(SCC(=O)N2CCC(Cc3ccccc3)CC2)o1)c1ccco1,-1.62%
9,Cc1ccc(-c2cc(C(=O)NC3CCN(Cc4ccccc4)CC3)c3ccccc3n2)cc1,-2.28%
10,COCCN1C=C2C(=O)C(C)(OC(=O)C3CCCC3)C(=O)C=C2C=C1c1ccsc1 (centres undefined),-2.5%
11,CCN1C(=O)c2cccc3c(N)ccc1c23,1.15%
12,Cc1c(NC(=O)c2cccnc2)c(=O)n(-c2ccccc2)n1C,0.492%
13,COc1cc(S(=O)(=O)N2CCN=C2c2ccccc2)ccc1Cl,3.19%
14,CN1C(=O)c2cccc3c(N)ccc(c23)C1=O,-51.4% (active)
15,Cc1cc(C(=O)Nc2c(C)n(C)n(-c3ccccc3)c2=O)cs1,2.16%
16,Cc1cc(/C=C2\SC(=O)N(C)C2=O)c(C)n1-c1cccc(C(=O)O)c1,-1.93%
17,Cc1cc(=O)n2nc(N3CCCC(C(=O)NCc4cccc(Cl)c4)C3)sc2n1 (centres undefined),0.58%
18,O=C(CCCN1C(=O)/C(=C\c2ccco2)SC1=S)Nc1cccc2ccccc12,-4.74%
19,COc1ccc(-c2nc(CS(=O)CC(=O)NCc3ccccn3)c(C)o2)cc1 (centres undefined),-66% (active)
20,CC(C)[C@H](NC(=O)N1c2ccccc2NC(=O)[C@@H]1C(C)C)C(=O)N[C@H](C(=O)O)c1ccccc1,1.76%
21,Cc1ccnc(N2C(=O)c3ccc([N+](=O)[O-])cc3C2=O)c1,0.424%
22,COc1ccccc1Oc1nc(-c2cccnc2)nc2ccccc12,3.68%
23,COc1ccc(-c2nc(CS(=O)CC(=O)NCc3ccccc3)c(C)o2)cc1OC (centres undefined),2.34%

row,Structure (SMILES),activity score (negative = inhibition of binding)
1,O=C(CCC(=O)NNc1nc2ccccc2c2nc(-c3ccccc3)nn12)NCCCN1CCCC1=O,0.509%
2,Cc1cc(C)c(/C=C2\C(=O)Nc3ccccc32)[nH]1,-49.3% (active)
3,O=C(COc1ccc(Cl)cc1Cl)N/N=C/c1ccccn1,4.25%
4,Cc1ccc(Cl)cc1-c1ccc(/C=N/n2cnnc2)o1,0.0863%
5,CCOC(=O)C(Cc1ccccc1)NC(=O)CCC(=O)c1ccc(OC)cc1 (centres undefined),-0.523%
6,O=C(Nc1c2c(nn1-c1cccc(Cl)c1)CS(=O)(=O)C2)c1cccs1,-4.55%
7,COC(=O)C1=C[C@@H](C(=O)OC)[C@@H]2C3=C(C(=O)[C@]2(C)NC(=O)c2ccccc2)[C@H](C)n2c(=O)n(C)c(=O)n2[C@@H]3C1,0.374%
8,Cc1ccc(O)c(CCc2ccccc2)n1,-3.03%
9,Cc1cc(C)nc(N/N=C/c2ccc([N+](=O)[O-])o2)n1,-9.59%
10,CSc1ncc(C(=O)NCCCc2ccccc2)c(C)n1,-2.7%
11,COc1cc([C@H](Cc2ccccc2)NC(C)=O)oc(=O)c1,-29.7% (active)
12,Clc1cc(-c2ccc(/C=N/n3cnnc3)o2)ccc1Br,-34% (active)
13,CC(Cc1ccccc1)C(=O)N(C)Cc1ccccc1 (centres undefined),2.02%
14,Cc1cc2oc3ccc(NCCC4CCCN4C)cc3c(=O)c2cc1C (centres undefined),-10.1%
15,NC(=O)Cc1ccc2sc(-c3ccccc3)nc2c1,-1.64%
16,CN(C)/C=C1/Nc2ccccc2C1=O,-9.39%
17,COCCCNCC(=O)Nc1sc(C)c(C)c1C(=O)OC,0.906%
18,N#CC1=C(N)C(C#N)(C#N)[C@H](c2ccsc2)[C@H]2COCC=C12,-30.3% (active)
19,CCCn1nc(C(=O)Nc2ccc3nc(C)sc3c2)c2ccccc2c1=O,-34.8% (active)
20,COCCn1c(N)c(NCc2ccccc2)c(=O)[nH]c1=O,-67.9% (active)
21,COc1cc(/C=C2/C(=O)ON=C2C)ccc1OCc1cccc(F)c1,-9.55%
22,O=C(Nc1cc2c3c(c1)C1CCCC1CN3CC1CCCC21)c1ccc([N+](=O)[O-])cc1 (centres undefined),0.805%
23,CCCCn1nc(C(=O)Nc2ccc(S(=O)(=O)Nc3ncccn3)cc2)c2ccccc2c1=O,2.51%

row,Structure (SMILES),activity score (negative = inhibition of binding)
1,O=C(NCc1ccc2c(c1)OCO2)C(=O)NCC1OCCN1S(=O)(=O)c1ccc(F)cc1 (centres undefined),-0.888%
2,C=CCOc1ccccc1NC(=O)CN1C(=O)CNC1=O,1.49%
3,O=C(O)CCn1cc(/C=C/C(=O)c2ccc(Cl)cc2)c(-c2cccc(Br)c2)n1,-3.47%
4,O=C(Cn1cncn1)N/N=C/c1c2ccccc2cc2ccccc12,-30% (active)
5,COCC(=O)N=Nc1c(O)[nH]c2ccccc12,-1.5%
6,O=C(Nc1cccc2c1N(C(=O)c1ccco1)CCC2)c1ccco1,-0.00473%
7,Cc1cc(C)c(C)c(S(=O)(=O)Nc2cccnc2)c1C,3.19%
8,O=C(Nc1ccc(OC(F)(F)F)cc1)c1ccc2c(c1)no[n+]2[O-],-2.46%
9,CCN1C(=NCC(C)C)N[C@@H](CCc2ccccc2)[C@H](C(=O)NCC(C)C)[C@H]1C,0.663%
10,Cc1cccn2c(=O)c3cc(C(=O)NCC4CCCO4)c(=N)n(Cc4ccc(F)cc4)c3nc12 (centres undefined),-0.627%
11,Cn1c(Nc2ccccc2)cc(=O)n(C)c1=O,-3.14%
12,CC1CC(C)CN(c2ccc(S(=O)(=O)N3CCOCC3)cc2)C1 (centres undefined),-0.658%
13,O=C(COC(=O)CCOc1ccccc1)Nc1cc(S(=O)(=O)N2CCCCC2)ccc1Cl,-0.682%
14,Brc1ccc(C2=CC(c3ccco3)n3ncnc3N2)cc1 (centres undefined),-46.2% (active)
15,COc1cccc(NC(=O)CS(=O)(=O)c2cn(CC(=O)N3CCOCC3)c3ccccc23)c1,-1.81%
16,Cn1ccc(=Nc2ccc(NC(=O)c3ccc(N=c4ccn(C)c5ccc([N+](=O)[O-])cc45)cc3)cc2)cc1,-46.8% (active)
17,COCCn1c(N)c(N(Cc2ccccc2)C(=O)C2CCCCC2)c(=O)[nH]c1=O,1.74%
18,Cc1cccc(NC(=O)c2nc(S(=O)(=O)Cc3ccccc3)ncc2Cl)c1,2.04%
19,Cc1cc(NC(=O)CSc2nc(=O)cc(N)n2-c2ccc(F)cc2)no1,3.29%
20,COc1ccc(CC(=O)NCc2nnc(SCC(=O)Nc3ncc(C)s3)n2C)cc1,0.258%
21,O=C1c2ccccc2C(Nc2ccc3c(c2)OCCO3)N1Cc1ccco1 (centres undefined),-1.03%
22,Oc1ccc(-c2onc3ccc(Cl)cc23)cc1,-1.78%
23,O=c1ccc(-c2ccc(S(=O)(=O)Nc3ccccc3)o2)n[nH]1,1.3%

row,Structure (SMILES),activity score (negative = inhibition of binding)
1,CN1C(=O)/C(=C/c2ccco2)SC1=Nc1cccc(C(=O)O)c1,-30.7% (active)
2,CCN1CC=C2C(C#N)=C(N)C(C#N)(C#N)[C@H](c3ccoc3)[C@H]2C1,-84.8% (active)
3,CC1(OC(=O)C2CCCC2)C(=O)C=C2C=C(c3ccc(C#N)cc3)OC=C2C1=O (centres undefined),-40% (active)
4,C/[N+]([O-])=C\c1ccc([N+](=O)[O-])o1,-3.97%
5,CCOc1ccc(C2=CC(c3ccccc3)n3ncnc3N2)cc1 (centres undefined),0.973%
6,COc1cc(C(=S)N2CCOCC2)cc(OC)c1OC(=O)c1ccc([N+](=O)[O-])cc1[N+](=O)[O-],-2.68%
7,Cc1cccc(NC(=O)COC(=O)CCc2ccccc2)c1C,0.968%
8,CCN(Cc1ccccc1)S(=O)(=O)c1cc2c3c(c1)CCN3C(=O)CC2,1.24%
9,CC(=O)Nc1ccc(Nc2nc3c(S(=O)(=O)c4ccc(C)c(C)c4)nnn3c3ccccc23)cc1,-3.46%
10,COc1ccc(C(=O)c2c(C)c(CCC#N)n3ccccc23)c(OC)c1,-2.13%
11,COC(=O)[C@H](Cc1ccccc1)NC(=O)Nc1ccc(OC)cc1,-2.47%
12,Cc1[nH]c2ccccc2c1/C=N\NC(=O)Cn1nnc(-c2ccccc2)n1,0.39%
13,COc1cccc(-c2nc(CS(=O)CC(=O)NCc3ccc(F)cc3)c(C)o2)c1 (centres undefined),0.156%
14,COc1cc(/C=C2/C(=O)ON=C2C)ccc1OCc1ccccc1F,-63.3% (active)
15,CCc1ccc(CNC(=O)C2CCN(c3nnc(C)c4c(C)n(-c5ccc(C)cc5)nc34)CC2)cc1,-2.92%
16,Brc1cc(/C=N/n2cnnc2)oc1Br,0.986%
17,CCCN1CC=C2C(C#N)=C(N)C(C#N)(C#N)C(c3cc(OC)ccc3OC)C2C1 (centres undefined),-27.2% (active)
18,Cc1c(C=O)c2ccccc2n1CC(=O)O,-1.11%
19,Cc1cc([N+](=O)[O-])ccc1NC(=O)c1ccc(NC(=O)C(C)C)cc1,0.662%
20,Nc1nnn(CC(=O)N/N=C/c2ccccc2)n1,-0.796%
